Assay results as given in PubChem BioAssay AID1159580 (chemical genetic matrix, 2015).
Values joined by “and” are separate entries in the source; they are usually repeats but may differ in a detail not shown here. Identical values can stand only once. The whole screen tested about 5,500 compounds, of which about 2,000 (36%) were called active. Roughly 18% stayed inconclusive and do not appear here. Cut-off read from the data, not from the text of the source: active = normalized growth mostly below about 0.91 (no sharp cut-off); inconclusive = no clear call, values can overlap the other calls; inactive = mostly above about 0.92. The list shows a part of the results.

Test: chemical genetic growth profiling, strain panel (AID 1159580);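 note: tested at 20 µM; growth read once vehicle control cultures reached saturation at 30 °C; 1 = growth at the plate median or of vehicle wells; lower values mean less growth of the strain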
Details: S. cerevisiae deletion strains, growth OD

Measured: normalized growth

COC1(C)CCC2OC2(C)CCC2C1CC2(C)C (centres undefined)
inactive: locus YAL013W, strain DEP1, active compounds read low 1 | locus YAL021C, strain ccr4, active compounds read low 1 | locus YAL026C, strain drs2, active compounds read low 1.03 | locus YAL030W, strain snc1, active compounds read low 1.01 | locus YBL061C, strain skt5, active compounds read low 1.01 | locus YBR009C, strain hhf1, active compounds read low 0.991 | locus YBR021W, strain FUR4, active compounds read low 1.02 | locus YBR023C, strain chs3, active compounds read low 1 | locus YBR171W, strain sec66, active compounds read low 1.02 | locus YBR229C, strain ROT2, active compounds read low 1.01 | locus YBR231C, strain swc5, active compounds read low 1.02 | locus YBR279W, strain paf1, active compounds read low 0.998 | locus YCL011C, strain gbp2, active compounds read low 1.01 | locus YCL016C, strain dcc1, active compounds read low 1 | locus YCL029C, strain bik1, active compounds read low 0.998 | locus YCL061C, strain MRC1, active compounds read low 1 | locus YCL069W, strain vba3, active compounds read low 1.02 | locus YCR088W, strain abp1, active compounds read low 1.01 | locus YDL005C, strain med2, active compounds read low 1.01 | locus YDL035C, strain GPR1, active compounds read low 1.01 | locus YDL040C, strain nat1, active compounds read low 1.01 | locus YDL074C, strain BRE1, active compounds read low 1.01 | locus YDL101C, strain DUN1, active compounds read low 1.02 | locus YDL134C, strain PPH21, active compounds read low 1.04 | locus YDL185W, strain tfp1, active compounds read low 1.01 | locus YDL192W, strain arf1, active compounds read low 0.99 | locus YDR001C, strain nth1, active compounds read low 1.01 | locus YDR069C, strain doa4, active compounds read low 1.01 | locus YDR101C, strain arx1, active compounds read low 0.993 | locus YDR137W, strain rgp1, active compounds read low 1 | locus YDR150W, strain NUM1, active compounds read low 0.98 | locus YDR159W, strain sac3, active compounds read low 0.997 | locus YDR162C, strain NBP2, active compounds read low 0.995 | locus YDR195W, strain ref2 1.02 | locus YDR297W, strain sur2, active compounds read low 0.997 | locus YDR318W, strain mcm21, active compounds read low 1.01 | locus YDR334W, strain swr1, active compounds read low 1.02 | locus YDR335W, strain msn5, active compounds read low 1.02 | locus YDR388W, active compounds read low 1.01 | locus YDR392W, strain spt3, active compounds read low 0.818 | locus YDR502C, strain sam2, active compounds read low 1.04 | locus YEL003W, strain gim4, active compounds read low 1.01 | locus YEL037C, strain rad23, active compounds read low 1.01 | locus YEL061C, strain CIN8 (second series), active compounds read low 1.02 | locus YER015W, strain faa2, active compounds read low 1 | locus YER016W, strain bim1, active compounds read low 1.01 | locus YER110C, active compounds read low 1.02 | locus YER111C, strain swi4, active compounds read low 1 | locus YER155C, strain BEM2 (second series), active compounds read low 0.995 | locus YER155C, strain BEM2, active compounds read low 0.996 | locus YER167W, strain BCK2, active compounds read low 0.997 | locus YFR010W, strain ubp6, active compounds read low 1.03 | locus YGL078C, strain dbp3, active compounds read low 1.05 | locus YGL086W, strain mad1, active compounds read low 1 | locus YGL167C, strain pmr1, active compounds read low 1.01 | locus YGL173C, strain kem1, active compounds read low 1.01 | locus YGL227W, strain vid30, active compounds read low 1.01 | locus YGL240W, strain doc1, active compounds read low 1 | locus YGL248W, strain PDE1, active compounds read low 1.05 | locus YGL253W, strain hxk2, active compounds read low 1.01 | locus YGR078C, strain PAC10, active compounds read low 1.05 | locus YGR135W, strain pre9, active compounds read low 1.06 | locus YGR252W, strain gcn5, active compounds read low 1.03 | locus YHR013C, strain ard1, active compounds read low 1.03 | locus YHR027C, strain rpn1, active compounds read low 1.02 | locus YHR030C, strain SLT2, active compounds read low 1.01 | locus YHR079C, strain IRE1 (second series), active compounds read low 1 | locus YHR079C, strain IRE1, active compounds read low 1.04 | locus YHR094C, strain hxt1, active compounds read low 1.01 | locus YHR129C, strain ARP1, active compounds read low 1.01 | locus YHR142W, strain chs7, active compounds read low 1.03 | locus YHR200W, strain rpn10, active compounds read low 1.02 | locus YIL066C, strain RNR3, active compounds read low 1 | locus YIL073C, strain SPO22, active compounds read low 1.06 | locus YIL125W, strain kgd1, active compounds read low 0.981 | locus YIR030C, strain dcg1, active compounds read low 0.999 | locus YJL092W, strain hpr5, active compounds read low 1.01 | locus YJL095W, strain BCK1 (second series), active compounds read low 1.01 | locus YJL095W, strain BCK1, active compounds read low 1.11 and 1.04 | locus YJL115W, strain asf1, active compounds read low 1.01 | locus YJL129C, strain trk1, active compounds read low 1.01 | locus YJL134W, strain LCB3, active compounds read low 1.01 | locus YJL154C, strain vps35, active compounds read low 1.02 | locus YJL164C, strain tpk1, active compounds read low 1.01 | locus YJL166W, strain qcr8, active compounds read low 1.02 | locus YJL168C, strain set2, active compounds read low 0.988 | locus YJL187C, strain SWE1 (second series), active compounds read low 1.05 | locus YJL187C, strain SWE1, active compounds read low 1 | locus YJR043C, strain POL32, active compounds read low 0.99 | locus YJR066W, strain TOR1, active compounds read low 0.962 | locus YKL009W, strain mrt4, active compounds read low 1.04 | locus YKL068W, active compounds read low 1 | locus YKL085W, strain MDH1 (second series), active compounds read low 1 | locus YKL085W, strain MDH1, active compounds read low 1 | locus YKL160W, strain elf1, active compounds read low 1 | locus YKL190W, strain CNB1, active compounds read low 1 | locus YKR001C, strain vps1, active compounds read low 1.02 | locus YKR026C, strain gcn3, active compounds read low 1.01 | locus YKR091W, strain srl3, active compounds read low 1.01 | locus YLL001W, strain dnm1, active compounds read low 0.989 | locus YLL026W, active compounds read low 0.991 | locus YLL041C, strain sdh2, active compounds read low 1.02 | locus YLR027C, strain aat2, active compounds read low 0.993 | locus YLR039C, strain RIC1, active compounds read low 1.06 | locus YLR058C, strain SHM2, active compounds read low 1.03 | locus YLR102C, strain apc9, active compounds read low 0.997 | locus YLR113W, strain HOG1, active compounds read low 1.03 | locus YLR221C, strain rsa3, active compounds read low 1.01 | locus YLR258W, strain gsy2, active compounds read low 1.01 | locus YLR262C, strain YPT6 (second series), active compounds read low 0.979 | locus YLR262C, strain YPT6, active compounds read low 1.07 | locus YLR268W, strain sec22, active compounds read low 0.983 | locus YLR320W, strain mms22, active compounds read low 1 | locus YLR342W, strain FKS1, active compounds read low 1 | locus YLR357W, strain rsc2, active compounds read low 1.02 | locus YLR370C, strain arc18, active compounds read low 1 | locus YLR371W, strain rom2, active compounds read low 1.01 | locus YLR384C, strain iki3, active compounds read low 1 | locus YLR418C, strain cdc73, active compounds read low 1.04 | locus YML016C, strain PPZ1, active compounds read low 1.02 | locus YML032C, strain rad52, active compounds read low 1 | locus YML120C, strain ndi1, active compounds read low 1.01 | locus YML124C, strain tub3, active compounds read low 1 | locus YMR058W, strain fet3, active compounds read low 1.01 | locus YMR078C, strain ctf18, active compounds read low 1.01 | locus YMR125W, strain sto1, active compounds read low 0.997 | locus YMR129W, active compounds read low 1.01 | locus YMR205C, strain PFK2, active compounds read low 0.981 | locus YMR223W, strain ubp8, active compounds read low 1.01 | locus YMR231W, strain pep5, active compounds read low 1 | locus YMR307W, strain GAS1, active compounds read low 1.02 | locus YNL067W, strain RPL9B, active compounds read low 1.04 | locus YNL071W, strain lat1, active compounds read low 1.01 | locus YNL153C, strain GIM3, active compounds read low 1.04 | locus YNL183C, strain NPR1, active compounds read low 0.972 | locus YNL209W, strain ssb2, active compounds read low 1.01 | locus YNL233W, strain BNI4, active compounds read low 1.06 | locus YNL248C, strain rpa49, active compounds read low 1.02 | locus YNL250W, strain rad50, active compounds read low 1.03 | locus YNL271C, strain bni1, active compounds read low 1.01 | locus YNL298W, strain CLA4, active compounds read low 1.02 | locus YNL307C, strain MCK1, active compounds read low 1.01 | locus YNL322C, strain KRE1 (second series), active compounds read low 1.01 | locus YNR049C, strain mso1, active compounds read low 1.01 | locus YNR052C, strain pop2, active compounds read low 1.03 | locus YOL012C, strain htz1 1.84 | locus YOL147C, strain pex11, active compounds read low 1.01 | locus YOR001W, strain rrp6, active compounds read low 1.02 | locus YOR061W, strain CKA2, active compounds read low 1.01 | locus YOR069W, strain VPS5, active compounds read low 1.01 | locus YOR070C, strain gyp1, active compounds read low 1.02 | locus YOR080W, strain dia2, active compounds read low 1 | locus YOR083W, strain WHI5, active compounds read low 0.996 | locus YOR106W, strain vam3, active compounds read low 1.01 | locus YOR136W, strain idh2, active compounds read low 1.01 | locus YOR144C, strain elg1, active compounds read low 0.994 | locus YOR184W, strain ser1, active compounds read low 0.976 | locus YOR231W, strain MKK1, active compounds read low 1.07 | locus YOR265W, strain rbl2, active compounds read low 1.02 | locus YOR270C, strain vph1, active compounds read low 1.15 | locus YOR290C, strain snf2, active compounds read low 1.02 | locus YOR316C, strain cot1, active compounds read low 1.01 | locus YPL051W, strain arl3, active compounds read low 0.976 | locus YPL055C, strain LGE1, active compounds read low 1 | locus YPL078C, strain atp4, active compounds read low 1.01 | locus YPL106C, strain sse1, active compounds read low 1.01 | locus YPL240C, strain hsp82, active compounds read low 1.01 | locus YPL241C, strain CIN2, active compounds read low 0.993 | locus YPL256C, strain CLN2, active compounds read low 1.03 | locus YPR119W, strain clb2, active compounds read low 1 | locus YPR141C, strain kar3, active compounds read low 1.02 | locus YPR163C, strain tif3, active compounds read low 1 | locus YPR167C, strain met16, active compounds read low 1.01 | strain wtn01, active compounds read low 0.986
